Laboratory results published in PubChem BioAssay (EPA / NIEHS).
“And” between values parts separate entries of the source, which are not always exact repeats. Identical values can stand only once. Records with an inconclusive call do not appear. The source made the active and inactive calls. The calls were made as follows, unless noted: active = hit-call score of the fitted dose curve at least 0.9, where 1 is the maximum; inactive = score below 0.9.

How the values were obtained:
[1] = target: Glucocorticoid receptor (Homo sapiens) (UniProt P04150); test: ATG_GR_TRANS: Attagene TRANS-FACTORIAL HepG2 Assay for human Glucocorticoid Receptor (GR) (AID 2282978; active = hit-call score of the fitted dose curve at least 0.9, where 1 is the maximum;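 also: activators score as hits since higher reporter transcript over DMSO is fitted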); settings: HepG2 Attagene TRANS GR reporter, mRNA transcription
How it was run: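 Readout is reporter transcript from a chimeric GR-Gal4 acting on GAL4-UAS in transfected human HepG2 liver cells after 24 h exposure, quantified by RT-PCR and capillary electrophoresis. Activation fitted upward against DMSO.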

[2] = target: Oxysterols receptor LXR-beta (Homo sapiens) (UniProt P55055); test: ATG_LXRb_TRANS: Attagene TRANS-FACTORIAL HepG2 Assay for human Liver X Receptor beta (LXRb) (AID 2282981; active = hit-call score of the fitted dose curve at least 0.9, where 1 is the maximum); settings: HepG2 Attagene TRANS GAL4-LXRb reporter, mRNA
How it was run: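 HepG2 cells transiently transfected with multiple reporter transcription units carrying chimeric NR-Gal4 proteins acting on GAL4-UAS reporters; compound exposure 24 h. Reporter mRNA quantified by RT-PCR, 6-FAM labelling, HpaI digestion and capillary electrophoresis; gain of signal versus DMSO.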

[3] = target: Hepatocyte nuclear factor 4-alpha (Homo sapiens) (UniProt P41235); test: ATG_HNF4a_TRANS: Attagene TRANS-FACTORIAL HepG2 Assay for human Hepatocyte Nuclear Factor 4 alpha (HNF4a) (AID 2282982; active = hit-call score of the fitted dose curve at least 0.9, where 1 is the maximum); settings: HepG2 HNF4a transactivation reporter, mRNA readout
How it was run: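 HepG2 cells transiently transfected with multiplexed GAL4-UAS reporter units responsive to chimeric NR-GAL4 proteins; compound exposure 24 h. Reporter mRNA quantified by RT-PCR, 6-FAM labelling, HpaI digestion and capillary electrophoresis; gain of signal versus DMSO baseline.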

[4] = ATG_M_32_TRANS: Attagene TRANS-FACTORIAL HepG2 Assay for M32 Transcription Factor (Internal Marker) (AID 2282984; active = hit-call score of the fitted dose curve at least 0.9, where 1 is the maximum;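 also: transcript level of a background control reporter unit measured by RT-PCR and capillary electrophoresis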); settings: HepG2 Attagene TRANS M32 internal marker reporter
How it was run: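 HepG2 cells transiently transfected with multiple GAL4-UAS reporter transcription units, dosed for 24 hours; reporter mRNA quantified by RT-PCR, 6-FAM primer extension, HpaI digestion and capillary electrophoresis. Gain-of-signal fitted versus DMSO baseline; internal background-control marker.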

[5] = target: Nuclear receptor subfamily 4 group A member 2 (Homo sapiens) (UniProt P43354); test: ATG_NURR1_TRANS: Attagene TRANS-FACTORIAL HepG2 Assay for human Nuclear Receptor Related Protein 1 (NURR1) (AID 2282985; active = hit-call score of the fitted dose curve at least 0.9, where 1 is the maximum); settings: HepG2 Attagene TRANS reporter, mRNA readout
How it was run: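 HepG2 cells transiently transfected with GAL4-UAS reporter units and chimeric NR-Gal4 constructs; chemical exposure 24 h. Reporter mRNA quantified by RT-PCR, fluorescent labelling and capillary electrophoresis; gain of signal fitted relative to DMSO baseline.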

[6] = target: Transcriptional activator Myb (Homo sapiens) (UniProt P10242); test: ATG_Myb_CIS: Attagene CIS-FACTORIAL HepG2 Assay for human Myeloblastosis (Myb) Proto-Oncogene Transcription Factor (AID 2282986); settings: HepG2 Attagene CIS-FACTORIAL Myb reporter transcription; actives raise or lower the signal
How it was run: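 Reporter mRNA is quantified by RT-PCR and capillary electrophoresis 24 h after dosing HepG2 cells transfected with cis-regulated reporter units, which track endogenous transcription factor activity. Gain and loss of signal are fitted versus DMSO baseline.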

[7] = ATG_NFI_CIS: Attagene CIS-FACTORIAL HepG2 Assay for human Nuclear Factor I (NFI) (AID 2282989); settings: HepG2 cis-regulatory reporter, NFI response element transcription; actives raise or lower the signal
How it was run: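 Transient MRTU transfection of HepG2 → 24 h chemical dosing → total RNA, oligo(dT) RT → PCR, 6-FAM primer extension, HpaI cut → capillary electrophoresis. Endpoint fitted bidirectionally relative to DMSO.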

[8] = ATG_NF_kB_CIS: Attagene CIS-FACTORIAL HepG2 Assay for human Nuclear Factor Kappa B (NF-kB) (AID 2282991); settings: HepG2 Attagene cis-factorial NF-kB reporter mRNA; actives raise or lower the signal
How it was run: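 Readout is reporter transcript level, gain or loss versus DMSO, measured 24 h post-dose via RT-PCR, fluorescent labelling and capillary electrophoresis. Human HepG2 liver cells carried transiently transfected CIS reporter constructs reflecting endogenous factors.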

[9] = ATG_NRF2_ARE_CIS: Attagene CIS-FACTORIAL HepG2 Assay for human Nuclear Factor Erythroid 2 Related Factor 2 (NFR2) response to Antioxidant Response Elements (ARE) (AID 2282992); settings: HepG2 Attagene ARE/NRF2 reporter, transcription factor activity; actives raise or lower the signal;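 as to AC50: reporter mRNA level measured by RT-PCR and capillary electrophoresis fluorescence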
How it was run: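 Cis-factorial assay: transfected HepG2 reporter library, 24 h dosing, mRNA readout via RT-PCR/CE; DMSO-referenced bidirectional analysis.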

[10] = ATG_Oct_MLP_CIS: Attagene CIS-FACTORIAL HepG2 Assay for human Octamer-Binding Transcription Factor (Oct) (AID 2282993); settings: HepG2 Attagene cis-factorial Oct reporter, mRNA; actives raise or lower the signal
How it was run: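 Transient MRTU transfection of HepG2 → 24 h compound treatment → RNA isolation, reverse transcription, PCR → 6-FAM primer extension, HpaI digest → capillary electrophoresis. Activity fitted both directions against DMSO.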

[11] = target: Cellular tumor antigen p53 (Homo sapiens) (UniProt P04637); test: ATG_p53_CIS: Attagene CIS-FACTORIAL HepG2 Assay for human p53 Transcription Factor (AID 2282994); settings: HepG2 p53 cis-element reporter, Attagene mRNA; actives raise or lower the signal
How it was run: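 Using HepG2 hepatoma cells carrying cis-acting multiplexed reporters, mRNA induction is detected after a 24 h exposure. Gain- and loss-of-signal responses are fitted relative to DMSO-treated cells.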

[12] = ATG_M_06_TRANS: Attagene TRANS-FACTORIAL HepG2 Assay for M06 Transcription Factor (Internal Marker) (AID 2282983; active = hit-call score of the fitted dose curve at least 0.9, where 1 is the maximum); settings: HepG2 Attagene TRANS M06 internal marker reporter
How it was run: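 Transfect HepG2 with MRTUs → dose compounds 24 h → isolate RNA, oligo(dT) RT → PCR with reporter primers → 6-FAM primer extension → HpaI digest → CE fragment analysis. Positive direction vs DMSO.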

[13] = target: Nuclear respiratory factor 1 (Homo sapiens) (UniProt Q16656); test: ATG_NRF1_CIS: Attagene CIS-FACTORIAL HepG2 Assay for human Nuclear Respiratory Factor 1 (NRF1) Orphan Gene (AID 2282987); settings: HepG2 NRF1 cis-element reporter, Attagene multiplex; actives raise or lower the signal
How it was run: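 Endogenous NRF1-driven reporter transcription in transfected HepG2 cells after 24 h treatment. Readout: RT-PCR products, 6-FAM labelled and resolved by capillary electrophoresis; changes fitted both directions relative to DMSO.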

[14] = target: Myc proto-oncogene protein (Homo sapiens) (UniProt P01106); test: ATG_Myc_CIS: Attagene CIS-FACTORIAL HepG2 Assay for human Myelocytomatosis (Myc) Proto-Oncogene Transcription Factor (AID 2282990); settings: HepG2, Attagene cis-reporter transcription factor activity; actives raise or lower the signal
How it was run: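 DMSO-normalised, bidirectionally fitted reporter mRNA signal. HepG2 cells transfected with cis reporter constructs, treated 24 h; transcripts detected by RT-PCR, 6-FAM primer extension and CE.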

[15] = BSK_3C_TissueFactor: BioMAP Diversity Plus: 3C Assay for Tissue Factor Biomarker Activity (AID 2282997); settings: BioMAP 3C HUVEC, tissue factor biomarker readout; actives raise or lower the signal
How it was run: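 ELISA read-out of Tissue Factor levels on human umbilical vein endothelium collected 24 h after chemical dosing. Gain or loss of signal was fitted relative to DMSO.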

[16] = BSK_3C_uPAR: BioMAP Diversity Plus: 3C Assay for Urokinase-type plasminogen activator receptor (uPAR) Biomarker Activity (AID 2282998); settings: BioMAP 3C HUVEC, uPAR biomarker ELISA; actives raise or lower the signal
How it was run: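 ELISA readout of uPAR on human vascular endothelium (umbilical vein primary cells), taken 24 h after chemical dosing. Increases and decreases are both fitted relative to DMSO vehicle.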

[17] = BSK_3C_VCAM1: BioMAP Diversity Plus: 3C Assay for Vascular cell adhesion molecule 1 (VCAM1) Biomarker Activity (AID 2282999); settings: BioMAP 3C HUVEC, VCAM1 ELISA, cytokine-stimulated; actives raise or lower the signal
How it was run: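 Human umbilical vein endothelial cells were dosed with compound for 24 h, after which cell-surface VCAM-1 was quantified by ELISA. Bidirectional curve fitting used DMSO as negative control and activity baseline.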

[18] = target: Oxysterols receptor LXR-alpha (Homo sapiens) (UniProt Q13133); test: ATG_LXRa_TRANS: Attagene TRANS-FACTORIAL HepG2 Assay for human Liver X Receptor alpha (LXRa) (AID 2282980; active = hit-call score of the fitted dose curve at least 0.9, where 1 is the maximum); settings: HepG2 Attagene TRANS reporter, LXRa transactivation
How it was run: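 Transfect HepG2 with GAL4-UAS multiplex reporter constructs (TRANS format, chimeric receptor-GAL4); treat 24 h; extract RNA, reverse-transcribe, PCR-amplify, FAM-label, HpaI-digest; resolve fragments by capillary electrophoresis. Upward response vs DMSO.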

Measured: AC50

Glucocorticoid receptor (Homo sapiens), sequence (P04150 whole entry, looked up, the tested form may be a part): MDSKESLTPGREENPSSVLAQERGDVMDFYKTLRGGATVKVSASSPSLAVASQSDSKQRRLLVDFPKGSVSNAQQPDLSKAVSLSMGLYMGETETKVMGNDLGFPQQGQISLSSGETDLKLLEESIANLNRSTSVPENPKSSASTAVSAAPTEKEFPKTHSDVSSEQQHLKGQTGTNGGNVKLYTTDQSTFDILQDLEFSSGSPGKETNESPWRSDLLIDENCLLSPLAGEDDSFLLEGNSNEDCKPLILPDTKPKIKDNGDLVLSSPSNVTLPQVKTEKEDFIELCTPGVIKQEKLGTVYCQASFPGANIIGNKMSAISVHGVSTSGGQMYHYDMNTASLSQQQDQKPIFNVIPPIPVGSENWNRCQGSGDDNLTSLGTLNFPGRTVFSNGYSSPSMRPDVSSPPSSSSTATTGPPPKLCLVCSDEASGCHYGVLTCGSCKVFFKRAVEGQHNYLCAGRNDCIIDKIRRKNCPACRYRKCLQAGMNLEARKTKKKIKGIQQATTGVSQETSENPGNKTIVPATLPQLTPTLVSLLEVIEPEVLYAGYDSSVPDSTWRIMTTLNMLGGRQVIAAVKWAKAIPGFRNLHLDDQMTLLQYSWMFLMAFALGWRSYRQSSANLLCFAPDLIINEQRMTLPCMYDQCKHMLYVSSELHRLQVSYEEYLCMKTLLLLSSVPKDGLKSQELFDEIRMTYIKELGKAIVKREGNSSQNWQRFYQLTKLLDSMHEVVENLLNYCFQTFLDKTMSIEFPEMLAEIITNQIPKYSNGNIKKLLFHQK
Nuclear respiratory factor 1 (Homo sapiens), sequence (Q16656 whole entry, looked up): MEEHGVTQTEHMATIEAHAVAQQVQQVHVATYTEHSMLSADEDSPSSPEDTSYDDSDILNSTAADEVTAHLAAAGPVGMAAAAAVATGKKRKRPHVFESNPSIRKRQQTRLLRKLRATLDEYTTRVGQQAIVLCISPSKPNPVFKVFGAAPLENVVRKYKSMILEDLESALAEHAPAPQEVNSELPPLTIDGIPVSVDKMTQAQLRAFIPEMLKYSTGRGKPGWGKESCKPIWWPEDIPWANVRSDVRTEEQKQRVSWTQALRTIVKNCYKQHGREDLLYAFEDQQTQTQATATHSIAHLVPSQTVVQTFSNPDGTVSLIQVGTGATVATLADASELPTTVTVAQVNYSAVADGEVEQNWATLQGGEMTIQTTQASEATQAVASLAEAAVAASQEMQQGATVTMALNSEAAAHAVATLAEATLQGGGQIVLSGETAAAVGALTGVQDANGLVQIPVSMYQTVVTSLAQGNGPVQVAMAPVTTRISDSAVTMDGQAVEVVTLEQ
Cellular tumor antigen p53 (Homo sapiens), sequence (P04637 whole entry, looked up): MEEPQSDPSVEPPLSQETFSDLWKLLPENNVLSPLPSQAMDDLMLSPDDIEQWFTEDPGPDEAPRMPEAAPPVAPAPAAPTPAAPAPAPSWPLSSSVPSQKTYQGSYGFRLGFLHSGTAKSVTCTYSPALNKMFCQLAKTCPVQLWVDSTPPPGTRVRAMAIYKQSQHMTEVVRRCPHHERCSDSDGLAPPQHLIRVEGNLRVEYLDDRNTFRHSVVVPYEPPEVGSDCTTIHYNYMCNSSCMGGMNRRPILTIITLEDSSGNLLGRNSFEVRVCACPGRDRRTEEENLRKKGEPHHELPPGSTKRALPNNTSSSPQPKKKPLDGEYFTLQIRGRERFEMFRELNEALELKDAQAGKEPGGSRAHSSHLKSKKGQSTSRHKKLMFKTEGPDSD
Hepatocyte nuclear factor 4-alpha (Homo sapiens), sequence (P41235 whole entry, looked up, the tested form may be a part): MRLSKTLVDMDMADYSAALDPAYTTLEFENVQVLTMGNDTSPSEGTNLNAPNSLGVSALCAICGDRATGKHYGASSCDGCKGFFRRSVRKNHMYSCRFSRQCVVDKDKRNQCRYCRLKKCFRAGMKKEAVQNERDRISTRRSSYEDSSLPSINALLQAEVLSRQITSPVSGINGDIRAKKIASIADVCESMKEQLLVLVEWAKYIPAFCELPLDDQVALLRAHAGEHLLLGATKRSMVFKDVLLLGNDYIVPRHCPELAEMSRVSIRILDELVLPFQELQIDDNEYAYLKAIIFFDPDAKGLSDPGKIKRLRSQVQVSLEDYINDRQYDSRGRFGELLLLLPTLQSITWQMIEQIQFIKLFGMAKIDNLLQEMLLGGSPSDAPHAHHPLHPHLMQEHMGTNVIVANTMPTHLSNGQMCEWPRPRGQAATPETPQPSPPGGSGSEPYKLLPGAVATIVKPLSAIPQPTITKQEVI
Myc proto-oncogene protein (Homo sapiens), sequence (P01106 whole entry, looked up): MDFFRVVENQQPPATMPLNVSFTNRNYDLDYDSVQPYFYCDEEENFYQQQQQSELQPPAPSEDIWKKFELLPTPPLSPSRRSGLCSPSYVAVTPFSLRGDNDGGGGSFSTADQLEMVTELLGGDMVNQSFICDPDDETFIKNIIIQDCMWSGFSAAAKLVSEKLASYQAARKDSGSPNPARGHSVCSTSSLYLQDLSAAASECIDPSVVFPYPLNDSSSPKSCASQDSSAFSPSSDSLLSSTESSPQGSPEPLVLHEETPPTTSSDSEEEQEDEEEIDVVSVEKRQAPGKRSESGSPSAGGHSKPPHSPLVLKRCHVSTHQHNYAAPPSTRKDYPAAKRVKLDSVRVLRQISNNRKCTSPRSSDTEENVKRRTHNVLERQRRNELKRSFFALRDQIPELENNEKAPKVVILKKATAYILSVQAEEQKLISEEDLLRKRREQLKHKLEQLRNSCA
Oxysterols receptor LXR-beta (Homo sapiens), sequence (P55055 whole entry, looked up, the tested form may be a part): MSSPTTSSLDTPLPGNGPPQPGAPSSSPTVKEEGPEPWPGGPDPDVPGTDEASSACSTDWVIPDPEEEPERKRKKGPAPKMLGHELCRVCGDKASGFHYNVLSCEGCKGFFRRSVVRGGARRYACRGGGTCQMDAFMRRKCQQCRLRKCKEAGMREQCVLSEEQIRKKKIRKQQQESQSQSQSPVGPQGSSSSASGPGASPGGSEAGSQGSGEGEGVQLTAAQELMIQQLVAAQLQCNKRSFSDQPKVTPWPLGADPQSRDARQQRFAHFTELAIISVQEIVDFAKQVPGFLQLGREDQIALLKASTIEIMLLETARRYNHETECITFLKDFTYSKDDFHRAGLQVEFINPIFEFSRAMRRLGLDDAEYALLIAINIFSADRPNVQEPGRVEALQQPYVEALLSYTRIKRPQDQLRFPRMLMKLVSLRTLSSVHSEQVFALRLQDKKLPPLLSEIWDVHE
Nuclear receptor subfamily 4 group A member 2 (Homo sapiens), sequence (P43354 whole entry, looked up, the tested form may be a part): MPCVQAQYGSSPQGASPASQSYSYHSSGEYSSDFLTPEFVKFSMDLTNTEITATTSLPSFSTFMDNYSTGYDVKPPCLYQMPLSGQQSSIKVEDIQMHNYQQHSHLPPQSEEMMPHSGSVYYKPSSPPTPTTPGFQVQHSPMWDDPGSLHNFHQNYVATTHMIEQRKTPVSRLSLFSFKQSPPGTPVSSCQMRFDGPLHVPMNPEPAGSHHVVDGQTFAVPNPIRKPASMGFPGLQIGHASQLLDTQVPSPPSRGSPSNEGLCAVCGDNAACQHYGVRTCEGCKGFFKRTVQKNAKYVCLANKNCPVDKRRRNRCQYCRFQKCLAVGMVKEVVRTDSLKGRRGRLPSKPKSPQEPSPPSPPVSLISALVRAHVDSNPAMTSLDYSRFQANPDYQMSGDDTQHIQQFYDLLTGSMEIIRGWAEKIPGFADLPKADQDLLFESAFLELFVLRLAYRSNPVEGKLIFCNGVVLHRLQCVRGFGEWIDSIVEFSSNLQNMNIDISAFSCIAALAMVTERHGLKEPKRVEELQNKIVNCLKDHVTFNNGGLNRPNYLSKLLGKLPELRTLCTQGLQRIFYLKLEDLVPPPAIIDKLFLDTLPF
Oxysterols receptor LXR-alpha (Homo sapiens), sequence (Q13133 whole entry, looked up, the tested form may be a part): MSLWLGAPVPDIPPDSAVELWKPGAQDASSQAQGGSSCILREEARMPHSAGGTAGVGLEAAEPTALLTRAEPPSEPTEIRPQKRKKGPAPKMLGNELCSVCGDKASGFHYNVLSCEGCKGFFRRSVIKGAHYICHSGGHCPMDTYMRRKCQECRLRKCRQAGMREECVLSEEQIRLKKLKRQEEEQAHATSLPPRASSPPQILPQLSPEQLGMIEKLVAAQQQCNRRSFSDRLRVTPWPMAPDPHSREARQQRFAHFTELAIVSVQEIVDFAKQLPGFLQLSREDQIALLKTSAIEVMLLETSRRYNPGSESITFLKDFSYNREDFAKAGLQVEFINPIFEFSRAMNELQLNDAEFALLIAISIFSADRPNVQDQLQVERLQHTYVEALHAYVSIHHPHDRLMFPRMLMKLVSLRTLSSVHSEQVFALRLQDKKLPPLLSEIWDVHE
Transcriptional activator Myb (Homo sapiens), sequence (P10242 whole entry, looked up): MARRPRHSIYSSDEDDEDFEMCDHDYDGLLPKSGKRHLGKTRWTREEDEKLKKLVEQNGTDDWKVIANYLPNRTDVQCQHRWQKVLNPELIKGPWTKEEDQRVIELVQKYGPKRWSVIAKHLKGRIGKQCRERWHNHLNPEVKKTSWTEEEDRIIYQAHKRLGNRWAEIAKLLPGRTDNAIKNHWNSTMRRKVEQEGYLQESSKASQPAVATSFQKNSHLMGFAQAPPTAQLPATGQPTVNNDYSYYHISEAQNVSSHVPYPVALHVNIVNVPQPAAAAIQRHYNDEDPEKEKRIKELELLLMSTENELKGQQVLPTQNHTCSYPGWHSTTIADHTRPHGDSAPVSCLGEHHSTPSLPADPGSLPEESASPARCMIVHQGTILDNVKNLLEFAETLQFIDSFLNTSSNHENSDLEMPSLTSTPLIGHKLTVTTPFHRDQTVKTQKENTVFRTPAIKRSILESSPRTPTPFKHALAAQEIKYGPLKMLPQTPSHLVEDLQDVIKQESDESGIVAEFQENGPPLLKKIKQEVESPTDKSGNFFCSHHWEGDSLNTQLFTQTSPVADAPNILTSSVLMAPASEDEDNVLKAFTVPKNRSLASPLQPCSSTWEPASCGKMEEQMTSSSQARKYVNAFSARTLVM

O=C(C=Cc1ccccc1)OCCCc1ccccc1
active: [9] 58 µM
not listed: [12] | [13] | [14] | [15] | [16] | [17] | [18]
inactive: all other assays above

CC1(C)[C@H](C=C(Cl)Cl)[C@H]1C(=O)OCc1cccc(Oc2ccccc2)c1
not listed: [2] | [4] | [8] | [11] | [18]
inactive: all other assays above

CCCCCCCCOC(=O)c1ccc(O)cc1
not listed: [2] | [4] | [11] | [15] | [16] | [17] | [18]
inactive: all other assays above

CC/C=C\CCOC(C)OCC (stereo not drawn)
not listed: [2] | [7] | [8] | [15] | [16] | [17] | [18]
inactive: all other assays above

OCCCO
not listed: [2] | [11] | [15] | [16] | [17] | [18]
inactive: all other assays above

CCCCCCC(C)O (stereo not drawn)
inactive: [1] | [2] | [3] | [12] | [4] | [6] | [13] | [14] | [9] | [10]

CCCCOC(=O)C(C)OC(=O)CCC (stereo not drawn)
inactive: [1] | [3] | [12] | [6] | [13] | [7] | [14] | [8] | [9] | [10]

CC(C)(O)C(=O)c1ccc(OCCO)cc1
not listed: [4] | [5] | [15] | [16] | [17] | [18]
inactive: all other assays above

N=C1N=C(N)c2ccccc21
not listed: [2] | [8] | [15] | [16] | [17]
inactive: all other assays above

Cc1ccc(C(C)(C)O)cc1
not listed: [2] | [3] | [4] | [5] | [15] | [16] | [17]
inactive: all other assays above

CC/C=C\C#N
not listed: [4] | [15] | [16] | [17] | [18]
inactive: all other assays above

O=C(O)C1=NN(c2ccc(S(=O)(=O)O)cc2)C(=O)C1
inactive: [1] | [2] | [3] | [5] | [6] | [13] | [7] | [14] | [9] | [10]

c1ccc(OCCOc2ccccc2)cc1
active: [15] 1.24 µM and 1.4 µM
not listed: [2] | [4] | [5]
inactive: all other assays above

C1=COCCC1
not listed: [2] | [3] | [15] | [16] | [17]
inactive: all other assays above

NC(N)=S
inactive: [1] | [18] | [3] | [12] | [4] | [6] | [13] | [14] | [9] | [10]

CCCCCCCCCCCCN1CCOCC1
inactive: [1] | [18] | [12] | [6] | [14] | [8] | [11]
active: [13] 59.8 µM | [9] 33.4 µM | [10] 45.4 µM

COc1ccc(OC)cc1
not listed: [2] | [4] | [5] | [15] | [16] | [17]
inactive: all other assays above

CC(=O)CCC(=O)O
inactive: [1] | [18] | [4] | [6] | [13] | [7] | [14] | [9] | [10]

CCCCCCCCCCCCCCCCCC(=O)OCCCCCCCCCCCCCC(C)C
not listed: [4] | [5] | [15] | [16] | [17] | [18]
inactive: all other assays above
